The campaign covered roughly 63,000 compounds. About 1,100 (1.7%) were called active. This is one part of a sample in which actives are shown more often than they occur.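 The calls were made as follows: active = compounds whose percent cytotoxicity in the single-dose primary screen, scaled between solvent and toxic-drug controls, exceeds 50; inactive = the rest.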 Results with a measured potency or affinity are listed apart.
Assay: cytotoxicity in KRAS-transformed pancreatic duct cells, primary screen, cell-based, fluorescence, HTS (AID 431);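 also: 0% = DMSO solvent wells and 100% = doxorubicin-treated wells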
Conditions: HPDE-C7K KRASV12 cells, Alamar Blue viability, 48 h; at 10 µM; stronger effect = higher value

| SMILES | cytotoxicity |
| --- | --- |
| O=C(O)CCCNS(=O)(=O)c1cccs1 | 8% (inactive) |
| CCCn1c(NC(=O)c2cccc(S(=O)(=O)N3CCCC3)c2)nc2ccccc21 | 54% (active) |
| COc1cc(NC(=O)CCCC(=O)OCC(F)(F)C(F)F)nc(OC)n1 | -2.6% (inactive) |
| CCCCNC(=O)c1ccccc1C(=O)NCCCC | -2.3% (inactive) |
| Cn1c(NCCN2CCOCC2)nc2c1c(=O)n(Cc1cccc(Cl)c1)c(=O)n2C | 22.4% (inactive) |
| CCOc1ccccc1NC(=O)CN(c1cc(C)cc(C)c1)S(=O)(=O)c1c(C)noc1C | -9.2% (inactive) |
| CCOc1cccc(C(=O)Nc2ccc(N3CCN(S(C)(=O)=O)CC3)cc2)c1 | -10% (inactive) |
| CN(C)/C=C1\C(=O)c2ccc(N(C)C)nc2CC1c1ccccc1 (stereo unspecified) | 59.9% (active) |
| COc1ccc(S(=O)(=O)N2CCCCC2)cc1C(C)C | -10.6% (inactive) |
| CCN(c1ccccc1)S(=O)(=O)c1ccc(C(=O)Nc2nnc(COC)o2)cc1 | 44.5% (inactive) |
| Cc1ccc2[nH]c(C)c(CN(C)C3CCN(C)CC3)c(=O)c2c1 | -9.9% (inactive) |
| Cc1[nH]c2ccc(-c3nnc(SCC(=O)N4CCCc5ccccc54)o3)cc2c1C | 2.9% (inactive) |
| COc1ccc(NC(=O)c2ccc(COc3ccccc3Br)o2)cc1OC | 40.4% (inactive) |
| CSc1nc(N2CCOCC2)c2ccccc2n1 | 9.1% (inactive) |
| CC(=O)Nc1nc(C)c(-c2csc(Nc3ccc(O)cc3)n2)s1 | 63.2% (active) |
| CCOC(=O)N1CCN(C(=O)COc2ccc(S(=O)(=O)NC3CCCCC3)cc2C)CC1 | -6.6% (inactive) |
| CCOC(=O)c1sc(NC(=O)c2ccco2)nc1C | 5.9% (inactive) |
| Cc1nn(-c2cccc(C(F)(F)F)c2)c(Cl)c1/C=N/n1cnnc1 | 3.5% (inactive) |
| COc1ccccc1-n1c(=O)oc2ccc(Cl)cc2c1=O | 53.6% (active) |
| CCOC(=O)C1=C(CSc2nc3c(cc2C#N)CCC3)OC(N)=C(C#N)C1c1ccccc1 (stereo unspecified) | 108% (active) |
| COc1cc2c(C#N)c(N3CCOCC3)nc(N)c2c(N)n1 | 46.6% (inactive) |
| COC(=O)c1ccc(NS(=O)(=O)c2ccc(OC)cc2)cc1 | -10.3% (inactive) |
| Cc1cc(-c2ccccc2)nc(N2CCN(c3ccccn3)CC2)n1 | 5.4% (inactive) |
| Cc1cc(C)c2c(=O)n(CC(=O)NCCCN3CCOCC3)sc2n1 | 20.5% (inactive) |

| SMILES | cytotoxicity |
| --- | --- |
| CCC1CCCCN1S(=O)(=O)c1ccc(C(=O)Nc2nnc(-c3cccs3)o2)cc1 (stereo unspecified) | 11.8% (inactive) |
| CCCCCCOC(=O)C(C#N)c1nc2ccccc2nc1N1CCN(C)CC1 (stereo unspecified) | 70.2% (active) |
| CCOC(=O)C1CCCN(C(=O)c2cc3c(C)nc4ccccc4c3o2)C1 (stereo unspecified) | -14.6% (inactive) |
| CC1CCN(c2nc3c(c(=O)[nH]c(=O)n3C)n2Cc2ccccc2Cl)CC1 | 8.5% (inactive) |
| O=S(=O)(c1ccc(Oc2ccc(S(=O)(=O)N3CCOCC3)cc2)cc1)N1CCOCC1 | -9% (inactive) |
| Cc1ccc(-c2cc(-c3ccccc3)c(C#N)c(N)n2)o1 | 10.2% (inactive) |
| N#CCCN(CCC#N)C(=O)c1ccc2c(c1)OCO2 | -3.2% (inactive) |
| COC(=O)c1ccc(NC(=O)c2sc3nc(-c4ccccc4)cn3c2C)cc1 | -6.6% (inactive) |
| O=C(CCSc1nc(-c2ccco2)cc(C(F)(F)F)n1)NCC1CCCO1 (stereo unspecified) | 3.2% (inactive) |
| CCn1cc(/C=C(/C#N)S(=O)(=O)c2ccccc2)cn1 | 2.3% (inactive) |
| Cc1oc2c(CN3CCOCC3)c(O)ccc2c(=O)c1-c1ccccc1 | -12.9% (inactive) |
| COc1ccc(C2C(C(C)=O)=C(O)C(=O)N2C)c(OC)c1 (stereo unspecified) | 18.5% (inactive) |
| CCC(C)Sc1nnc(Cc2cc(=O)[nH]c(=O)[nH]2)n1-c1ccc(F)cc1 (stereo unspecified) | -12.7% (inactive) |
| COc1ccccc1-c1nnc(SCC(=O)Nc2c(Cl)cccc2Cl)o1 | -1% (inactive) |
| COc1ccc2[nH]c(=O)c(CN(C(=O)COc3ccccc3)C(C)C)cc2c1 | -31.9% (inactive) |
| Oc1ccccc1-c1nc(NCC2CCCO2)c2ccccc2n1 (stereo unspecified) | 50.1% (active) |
| Fc1ccccc1CSc1nc2ncccc2[nH]1 | -2.9% (inactive) |
| CC1=Nn2c(nnc2-c2ccco2)SC1 | -17.8% (inactive) |
| Cc1ccc(NC(=O)CCNS(=O)(=O)c2ccc3c(c2)oc(=O)n3C)cc1 | -10.2% (inactive) |
| O=C(Nc1ccc(S(=O)(=O)N2CCCc3ccccc32)cc1)C1CCCO1 (stereo unspecified) | 12.3% (inactive) |
| COc1cccc(N2CCN(C(=O)CCn3c(=S)[nH]c4cc5c(cc4c3=O)OCO5)CC2)c1 | -4.3% (inactive) |
| ONC(=Nc1ccccc1)C(=Nc1ccccc1)NO | -6.3% (inactive) |
| O=C(O)CCC(=O)N1CCN(c2cccc(Cl)c2)CC1 | -6.3% (inactive) |
| CCOC(=O)N1CCN(C(=O)Cn2nc(C)c3sc4ccccc4c3c2=O)CC1 | -5% (inactive) |

| SMILES | cytotoxicity |
| --- | --- |
| CCCCCC(=O)O[C@]1(C(C)=O)CC[C@H]2[C@@H]3CCC4=CC(=O)CC[C@]4(C)[C@H]3CC[C@@]21C | 118% (active) |
| CC(=O)c1c(C)[nH]c(C(=O)N2CCc3ccccc32)c1C | 10.3% (inactive) |
| CCOC(=O)CSC1=C(C#N)C(c2ccco2)C(C(=O)Nc2cccc(C(F)(F)F)c2)=C(C)N1 (stereo unspecified) | 28.1% (inactive) |
| N#CC1=C(N)NC(SCc2ccccc2)=C(C#N)C12CCCCC2 | 78.5% (active) |
| CCC(C)(C)n1nnnc1C(c1ccc(C)cc1)N1CCN(Cc2cccnc2)CC1 (stereo unspecified) | -32% (inactive) |
| O=C(O)C1C2CCC(C2)C1C(=O)NCCCn1ccnc1 (stereo unspecified) | -7.9% (inactive) |
| Cc1cc(NC(=O)c2cnn3c(C(F)F)cc(C4CC4)nc23)no1 | 20.6% (inactive) |
| O=C(/C=C/c1ccccc1)c1ccccc1 | 56.5% (active) |
| c1ccc2c(c1)ncn2Cc1nnc2sc(-c3ccncc3)nn12 | 0.8% (inactive) |
| COc1ccccc1NC(=O)N(Cc1ccco1)Cc1cc2c(C)ccc(C)c2[nH]c1=O | 33.2% (inactive) |
| CCN(CC)CCN1C(=O)C(=O)/C(=C(/O)c2ccc(Cl)cc2)C1c1ccncc1 (stereo unspecified) | -16.4% (inactive) |
| CCOc1ccc2noc3c2c1C(=O)c1ccccc1-3 | 23.3% (inactive) |
| Cn1c(=O)n(-c2ccccc2)c(=O)c2c3c(sc21)COC(C)(C)C3 | -13.9% (inactive) |
| O=C(NCC1CCCO1)c1cc(-c2ccncc2)nc2ccc(S(=O)(=O)N3CCOCC3)cc12 (stereo unspecified) | -15.7% (inactive) |
| CCOC(=O)Cn1c(=O)oc2cc(S(=O)(=O)Nc3cc(Cl)ccc3OC)ccc21 | 0.7% (inactive) |
| Cc1c(-c2nc(N)nc(Nc3ccccc3F)n2)oc2ccccc12 | 14.6% (inactive) |
| Cc1ccc(-c2nn(C)c(=O)c3ccccc23)cc1CNC(=O)CN1CCOCC1 | 4.3% (inactive) |
| COc1ccccc1CC(=O)N1CCN(c2cccc(C(F)(F)F)c2)CC1 | -1.7% (inactive) |
| CCOc1cccc2cc(-c3nnc(-c4ccccc4)o3)c(=O)oc12 | -3.1% (inactive) |
| Cc1c(C(=O)OC2CCCC2)[nH]c2c1C(=O)CC(c1ccco1)C2 (stereo unspecified) | 53.7% (active) |
| Cc1cccc(NC(=O)c2cnc3sccn3c2=O)c1C | 0.5% (inactive) |
| O=C(Nc1ccc2snnc2c1)N1CCN(c2ccccc2)CC1 | -17.1% (inactive) |
| CCCCOc1ccccc1NC(=O)Cn1c(-c2nonc2N)nc2ccccc21 | 42.3% (inactive) |
| O=C(Nc1ccc(Cl)cc1)NC1CCS(=O)(=O)C1 (stereo unspecified) | -15% (inactive) |

| SMILES | cytotoxicity |
| --- | --- |
| O=C(Nc1nnc(-c2ccccc2Cl)o1)c1cccnc1 | 28.8% (inactive) |
| CCc1[nH]nc2c1C(C(C)C)C(C#N)=C(N)O2 (stereo unspecified) | -20.8% (inactive) |
| COc1cc(OC)cc(-c2cc(NC(C)=O)n[nH]2)c1 | -2% (inactive) |
| Fc1cccc2sc(Nc3nnc(-c4ccccc4)o3)nc12 | 44.8% (inactive) |
| O=C(Nc1cccc2ccccc12)N1CCN(c2ccccc2)CC1 | 10.4% (inactive) |
| Cc1cc(C(=O)Nc2sc3c(c2C#N)CCC3)no1 | 36.4% (inactive) |
| CCCCCOC(=O)c1ccc(NC(=O)c2ccco2)cc1 | 80.3% (active) |
| COc1ccc(C2CC(c3c(O)cc(C)oc3=O)=NCCS2)c(OC)c1 (stereo unspecified) | 69.2% (active) |
| C=C(C)COc1ccc(-c2nc(N)ncc2Oc2ccc(OC)cc2)c(O)c1 | -0.9% (inactive) |
| N#Cc1nc(COc2ccccc2F)oc1N1CCCCCC1 | -5.8% (inactive) |
| Oc1ccc(Nc2nc(N3CCCC3)c3ccccc3n2)cc1 | 94.4% (active) |
| CCc1nc(Nc2ccncc2)c2oc3ccccc3c2n1 | 64.2% (active) |
| COCCOC(=O)c1c(C)oc2ccc(NS(=O)(=O)c3ccccc3)cc12 | 17.1% (inactive) |
| CC(C)CNC(=O)c1c(N)n(/N=C/c2cccnc2)c2nc3ccccc3nc12 | 1.6% (inactive) |
| COc1ccccc1OCCNC(=O)c1cccs1 | -0.7% (inactive) |
| Nc1c(C(=O)NCCN2CCOCC2)c2nc3ccccc3nc2n1CCc1ccccc1F | 7.5% (inactive) |
| O=C(c1ccc(COc2ccc(Cl)cc2)o1)N1CCN(Cc2ccc3c(c2)OCO3)CC1 | 94.8% (active) |
| COc1cccc(N(CC(=O)NC(C)(C)C)C(=O)C2CSC(=O)C2)c1 (stereo unspecified) | -24.1% (inactive) |
| CCN(Cc1ccccc1)S(=O)(=O)c1ccc(C(=O)Nc2nnc(C3CC3)o2)cc1 | 6.4% (inactive) |
| Oc1ccccc1-c1nc(N2CCN(Cc3ccccc3)CC2)c2ccccc2n1 | 13% (inactive) |
| COc1ccc(-n2cnnc2SCC(=O)N(C)C2CCS(=O)(=O)C2)cc1 (stereo unspecified) | 3.5% (inactive) |
| O=C(CSc1nc(Nc2ccccc2)nc(N2CCOCC2)n1)N1CCCC1 | 5.4% (inactive) |
| CC(C)Cn1c(Br)nc2c1c(=O)n(CCC#N)c(=O)n2C | -5.5% (inactive) |
| COC(=O)c1ccc(Oc2nc(C)cc(Oc3ccccc3)n2)cc1 | -1.7% (inactive) |

From PubChem BioAssay AID431 (Sanford-Burnham Center for Chemical Genomics, 2006)
